Assay results from PubChem BioAssay (EPA / NIEHS).
The source made the active and inactive calls. How the source made its calls: active means hit-call score of the fitted dose curve at least 0.9, where 1 is the maximum; inactive means score below 0.9.

Each compound was assayed on Intercellular Adhesion Molecule 1 (ICAM1), ICAM1 (gene 3383) (assay: LTEA_HepaRG_ICAM1: Life Technologies and Expression Analysis (LTEA) Assay for Intercellular Adhesion Molecule 1 (ICAM1) using HepaRG (AID 2283507)). Conditions: mRNA level, 48 h; actives raise or lower the signal.
Protocol: LTEA_HepaRG is a cell based, multiplexed-readout assay that uses HepaRG, a human liver cell line, with measurements taken at 48 hours after chemical dosing on a 96-well plate.LTEA_HepaRG_ICAM1 is one of 102 assay component(s) measured in the LTEA HepaRG cell culture assay. It is a marker of Fibrosis.Data from the assay component LTEA_HepaRG_ICAM1 was analyzed into 1 endpoint. This assay endpoint, LTEA_HepaRG_ICAM1, was analyzed with bidirectional fitting relative to DMSO as the negative control and baseline of activity. Using a type of inducible reporter, measures of mRNA induction for gain or loss-of-signal activity can be used to understand regulation of transcription factor activity. To generalize the intended target to other relatable targets, this assay endpoint is annotated to the cell adhesion molecules intended target family, where the subfamily is Immunoglobulin CAM.
A total of 1060 chemcials from the ToxCast library were tested in eight-point concentration-response experiments. Cell culture and cytotoxicity assays were conducted at Thermo Fisher Scientific's Custom Services facility (Madison, WI). A single lot of human HepaRG cells (Thermo Fisher Scientific, Frederick, MD) was used for the cell culture experiments. 96-well format collagen type I coated plates of human HepaRG cells were prepared using established methods. Briefly, cryopreserved HepaRG cells were thawed, plated at a density of approximately 100,000 cells/well in HepaRG Thaw, Plate, and General Purpose media (HPRG770, Thermo Fisher Scientific), and incubated for 48 hours. 0.5% DMSO was selected as vehicle control to balance the requisite need of DMSO in HepaRG cultures to maintain differentiation (for example, baseline metabolism, proportions of hepatocytes vs. cholangiocytes), while enabling further hepatic receptor pathway activation (for example, PXR and CAR) in response to chemical exposure. 48 hours after plating, the culture medium was replaced with HepaRG Serum-Free Incudtion Media. Cells were exposed to each test chemical in duplicate and maintained in CO2 incubators for another 48 hours. Chemical plates were thawed to room temperature and 200x concentrations of treatment groups were prepared. 8-point conentration-reponse curves were made with the highest exposure at 100 uM, followed by half-log dilutions, all in 0.5% DMSO. Each test plate contained variouse controls, induction positive controls (1mM phenobarbital), cytotoxicity positive controls ([…] aflatoxin B1), vehicle controls (0.5% DMSO), and total lysis controls (0.5% DMSO). Cell morphology images were taken using an Essen IncuCyte FLR automated microscope, with six 96-well plates imaged in about 24 minutes. Images were captured and exported and JPEG files. Spent culture media was transfered to black-well plates for the LDH assay, and remaining media was sorted at -80 C for later use. Cells were treated with RLT buffer and frozen until shipped for gene expression analysis. Total RNA was isolated from the cell suspension in 75 uL of Buffer RLT (Qiagen, Germantown, MD 20874) by Quintiles/Expression Analysis (Durham, NC) using a custom isolation procedure. Total RNA from each plate well was transferred to a preamplification plate. Fluidigm's 96.96 Dynamic ArrayTM (Fluidigm, Amsterdam, the Netherlands) technology was used for gene expression analyses by quantitative reverse transcription polymerase chain reaction (qRT-PCR, performed by Quintiles/Expression Analysis, Durham, NC)89. Standard TaqManTM Assays (Applied Biosystems/ThermoFisher Scientific, Foster City, CA) were used to assess the expression of 93 genes selected based on their selectivity and sensitivity to important hepatic receptors known to be modulated by environmental chemicals; importance in human hepatocyte functionality; and hepatotoxicity. […]

SMILES | outcome | AC50
c1ccc2cc3c(ccc4ccccc43)cc2c1 | inactive | –
Cc1oc(-c2ccccc2)nc1CCOc1ccc(C[C@H](Nc2ccccc2C(=O)c2ccccc2)C(=O)O)cc1 | – | 26.8 µM (active)
CC(C)(C)CC(C)(C)c1ccc(O)c(-n2nc3ccccc3n2)c1 | inactive | –
Oc1cc2ccccc2c2ccccc12 | inactive | –
Nc1cccc2c(N)cccc12 | inactive | –
CC(C)(C)c1cc(C(C)(C)C)c(O)c(C(C)(C)C)c1 | inactive | –
OC1CCCCC1 | inactive | –
Cc1cc(CCN2CCN(c3nsc4ccccc34)CC2)cc2c1NC(=O)CC2(C)C | inactive | –
O=C(O)c1ccccc1C(c1ccc(O)cc1)c1ccc(O)cc1 | inactive | –
N#C[C@@H]1CC(F)(F)CN1C(=O)CNC1CC2CCC(C1)N2c1ncccn1 (stereo not given in full) | inactive | –
CC#C[C@]1(O)CC[C@H]2[C@@H]3CCC4=CC(=O)CCC4=C3[C@@H](c3ccc(N(C)C)cc3)C[C@@]21C | – | 26 µM (active)
NC(=O)N(O)[C@@H]1C=C[C@H](Oc2cccc(Oc3ccc(F)cc3)c2)C1 | – | 37.3 µM (active)
OC1CCC(C2CCCCC2)CC1 (stereo not given) | inactive | –
c1ccc2c(c1)Cc1ccccc1-2 | inactive | –
CCC(C)(C)C1CCC(O)CC1 (stereo not given) | inactive | –
CC[C@H](c1ccc(O)cc1)[C@@H](CC)c1ccc(O)cc1 | inactive | –
CCCCCCCCCCCCN1CCCC1=O | inactive | –
CCCCCCCCCCCCc1ccccc1S(=O)(=O)O | – | 82.1 µM (active)
CN(C)C=O | inactive | –
CCc1ccc(CCOc2ccc(CC3SC(=O)NC3=O)cc2)nc1 (stereo not given) | – | 50 µM (active)

SMILES | outcome | AC50
COc1ccc([N+](=O)[O-])cc1N | inactive | –
CC[C@H](C)[C@@H](C(=O)O)n1sc2ccccc2c1=O | inactive | –
CCOC(=O)CC(O)(CC(=O)OCC)C(=O)OCC | inactive | –
CCCCCCC(=O)O | inactive | –
CC(=O)NC1(c2cccc(F)c2)CCN(CC[C@@]2(c3ccc(Cl)c(Cl)c3)CN(c3ccccc3)C(=O)CO2)CC1 | – | 49 µM (active)
CCCCCCCCC(=O)O | inactive | –
CC(C)CCCCCCOC(=O)CCCCC(=O)OCCCCCCC(C)C | inactive | –
CC(O)CO (stereo not given) | inactive | –
COC(=O)CCCCC(=O)OC | inactive | –
c1ccc2c(c1)ccc1ccccc12 | inactive | –
CCC(=C(c1ccc(O)cc1)c1ccc(OCCN(C)C)cc1)c1ccccc1 | – | 67.9 µM (active)
CCCCCCCCOC(=O)CCCCCCCCC(=O)OCCCCCCCC | inactive | –
O=[N+]([O-])c1ccc(O)cc1 | inactive | –
NC(=O)N1C(=O)C(C(=O)c2cc(Cl)cs2)c2cc(F)c(Cl)cc21 (stereo not given) | – | 19.9 µM (active)
CC(=O)CC(C)(C)O | inactive | –
CCc1nn(C2CCCCC2)c2cc(C3(C#N)CCC(C(=O)O)CC3)ccc12 (stereo not given) | – | 28.7 µM (active)
CCCCC(CC)COC(=O)CCCCC(=O)OCC(CC)CCCC (stereo not given) | inactive | –
OCCC(F)(F)C(F)(F)C(F)(F)C(F)(F)C(F)(F)C(F)(F)F | inactive | –
CCN(CC)CCNc1ccc(CNC=O)c2sc3ccc(OC)cc3c(=O)c12 | – | 62.6 µM (active)
ClC1=C(Cl)C(Cl)(Cl)C(Cl)=C1Cl | inactive | –
